Common to all, as to assay: DAPPL (digital affinity profiling via proximity ligation, sequencing); 10 mM Tris-HCl pH 7.5, 50 mM NaCl, 1 mM DTT, 4% glycerol, room temperature, 30 min; GST-TFs on glutathione beads, 16-mer random dsDNA library, 0.1% formaldehyde crosslink after washing; high values mean tight binding
One experiment concerns the target T1, FLI1 (Homo sapiens, UniProt Q01543 1-452).
T1 sequence: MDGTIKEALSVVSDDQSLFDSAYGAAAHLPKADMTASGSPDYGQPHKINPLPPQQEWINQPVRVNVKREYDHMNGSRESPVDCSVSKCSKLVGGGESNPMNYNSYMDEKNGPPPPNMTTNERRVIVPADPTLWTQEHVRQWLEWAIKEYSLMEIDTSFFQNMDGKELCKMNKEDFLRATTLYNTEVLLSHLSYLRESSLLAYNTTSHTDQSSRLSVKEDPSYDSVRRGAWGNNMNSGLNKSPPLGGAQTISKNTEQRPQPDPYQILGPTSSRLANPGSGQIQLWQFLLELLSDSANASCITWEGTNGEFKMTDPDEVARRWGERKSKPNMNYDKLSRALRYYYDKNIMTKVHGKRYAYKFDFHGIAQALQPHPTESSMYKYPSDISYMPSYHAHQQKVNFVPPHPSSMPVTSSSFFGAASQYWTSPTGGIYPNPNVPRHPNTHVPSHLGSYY
Conditions: protein: recombinant; tags: N-terminal GST; dsDNA, one strand shown. An outline of the steps:
(§1)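 Each value of binding signal is a hexamer's read frequency for a factor divided by the same hexamer's frequency in the tag-only sample. Barcoded, bead-captured GST fusions of human transcription factors made in yeast were pooled with that sample and incubated with 200 nmole of a random double-stranded 16-mer DNA library in Tris/NaCl/DTT/glycerol buffer at room temperature for 30 min. Washing, 0.1% formaldehyde crosslinking, proximity ligation, PCR and Illumina NextSeq500 sequencing followed.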

In the next experiment the target is T2, ELK1 (Homo sapiens, UniProt P19419 1-428).
T2 sequence: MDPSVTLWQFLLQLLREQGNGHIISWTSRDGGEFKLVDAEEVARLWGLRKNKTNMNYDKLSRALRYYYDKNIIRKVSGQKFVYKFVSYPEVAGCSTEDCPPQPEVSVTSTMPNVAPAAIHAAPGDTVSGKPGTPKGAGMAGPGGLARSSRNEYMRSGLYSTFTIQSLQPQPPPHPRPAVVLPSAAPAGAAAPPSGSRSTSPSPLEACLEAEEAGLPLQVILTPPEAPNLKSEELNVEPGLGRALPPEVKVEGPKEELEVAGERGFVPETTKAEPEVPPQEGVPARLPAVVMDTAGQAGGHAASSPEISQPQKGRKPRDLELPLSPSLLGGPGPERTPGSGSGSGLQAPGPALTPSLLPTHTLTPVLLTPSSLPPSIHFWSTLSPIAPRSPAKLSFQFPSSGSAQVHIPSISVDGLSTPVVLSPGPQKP
Conditions: protein: recombinant; tags: N-terminal GST; dsDNA, one strand shown. An outline of the steps:
as §1

The target in the next experiment is T3, GABPA (Homo sapiens, UniProt Q06546 1-454).
T3 sequence: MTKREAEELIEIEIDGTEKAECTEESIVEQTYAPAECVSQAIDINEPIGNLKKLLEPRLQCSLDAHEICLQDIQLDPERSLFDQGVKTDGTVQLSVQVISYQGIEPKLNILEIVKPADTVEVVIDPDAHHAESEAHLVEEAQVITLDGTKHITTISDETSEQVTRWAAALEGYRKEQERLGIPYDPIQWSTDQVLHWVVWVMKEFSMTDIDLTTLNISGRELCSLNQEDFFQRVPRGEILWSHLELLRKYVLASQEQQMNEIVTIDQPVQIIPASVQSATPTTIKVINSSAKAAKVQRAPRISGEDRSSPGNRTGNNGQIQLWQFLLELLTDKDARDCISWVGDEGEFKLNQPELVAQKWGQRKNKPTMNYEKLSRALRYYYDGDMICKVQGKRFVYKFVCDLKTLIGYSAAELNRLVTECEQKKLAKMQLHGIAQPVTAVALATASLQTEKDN
Conditions: protein: recombinant; tags: N-terminal GST; dsDNA, one strand shown. The gist of the method: as §1

A further experiment has as its target T4, ERG (Homo sapiens, UniProt P11308 1-479).
T4 sequence: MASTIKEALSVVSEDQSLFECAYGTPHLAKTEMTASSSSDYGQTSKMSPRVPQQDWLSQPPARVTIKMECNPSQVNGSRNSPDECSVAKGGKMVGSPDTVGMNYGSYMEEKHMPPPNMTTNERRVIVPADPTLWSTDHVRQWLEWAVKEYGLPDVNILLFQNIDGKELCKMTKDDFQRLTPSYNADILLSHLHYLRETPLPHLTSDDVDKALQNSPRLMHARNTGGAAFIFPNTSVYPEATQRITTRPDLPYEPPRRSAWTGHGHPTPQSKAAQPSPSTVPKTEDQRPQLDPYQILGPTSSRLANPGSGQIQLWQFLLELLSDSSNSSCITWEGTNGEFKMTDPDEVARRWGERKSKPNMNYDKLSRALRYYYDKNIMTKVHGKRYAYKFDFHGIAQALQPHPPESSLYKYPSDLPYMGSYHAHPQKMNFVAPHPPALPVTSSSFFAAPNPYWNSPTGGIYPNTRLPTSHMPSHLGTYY
Conditions: protein: recombinant; tags: N-terminal GST; dsDNA, one strand shown. An outline of the steps: as §1

A further experiment deals with ELF1 (Homo sapiens, UniProt P32519 1-619). To be noted: protein: recombinant; tags: N-terminal GST; dsDNA, one strand shown. An outline of the steps:
as §1

In the next experiment the target is SPI1 (Homo sapiens, UniProt P17947 1-270). To be noted: protein: recombinant; tags: N-terminal GST; dsDNA, one strand shown. The gist of the method: as §1
The target in another experiment is SPIB (Homo sapiens, UniProt Q01892 1-262). Conditions: protein: recombinant; tags: N-terminal GST; dsDNA, one strand shown. An outline of the steps:
as §1

The target of another experiment is T5, ELK3 (Homo sapiens, UniProt P41970 1-407).
T5 sequence: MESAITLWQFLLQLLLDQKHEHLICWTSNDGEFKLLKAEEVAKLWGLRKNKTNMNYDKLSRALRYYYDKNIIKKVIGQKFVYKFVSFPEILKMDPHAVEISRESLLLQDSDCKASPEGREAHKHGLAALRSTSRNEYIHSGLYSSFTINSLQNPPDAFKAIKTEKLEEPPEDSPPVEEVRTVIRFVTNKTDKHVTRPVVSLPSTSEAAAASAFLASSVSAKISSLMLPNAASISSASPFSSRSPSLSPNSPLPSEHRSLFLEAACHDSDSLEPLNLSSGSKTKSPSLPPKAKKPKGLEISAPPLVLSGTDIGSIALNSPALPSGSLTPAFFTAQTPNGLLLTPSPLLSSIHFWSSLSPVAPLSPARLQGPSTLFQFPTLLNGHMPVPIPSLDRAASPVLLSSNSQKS
To be noted: protein: recombinant; tags: N-terminal GST; dsDNA, one strand shown. The gist of the method: as §1

The target of another experiment is T6, FEV (Homo sapiens, UniProt Q99581 1-238).
T6 sequence: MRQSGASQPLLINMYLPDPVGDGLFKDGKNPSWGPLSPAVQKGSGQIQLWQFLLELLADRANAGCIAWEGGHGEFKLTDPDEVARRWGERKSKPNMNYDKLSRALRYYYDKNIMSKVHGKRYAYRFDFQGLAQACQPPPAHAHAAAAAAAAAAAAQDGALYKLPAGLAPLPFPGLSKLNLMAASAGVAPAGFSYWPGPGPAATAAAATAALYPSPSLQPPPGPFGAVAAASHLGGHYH
To be noted: protein: recombinant; tags: N-terminal GST; dsDNA, one strand shown. An outline of the steps: as §1

Another experiment has as its target ETV5 (Homo sapiens, UniProt P41161 1-510). To be noted: protein: recombinant; tags: N-terminal GST; dsDNA, one strand shown. An outline of the steps:
as §1

The target in the next experiment is HSF1 (Homo sapiens, UniProt Q00613 1-529). Conditions: protein: recombinant; tags: N-terminal GST; chain copies: 3; dsDNA, one strand shown. An outline of the steps:
as §1

The target in the next experiment is ELF4 (Homo sapiens, UniProt Q99607 1-663). To be noted: protein: recombinant; tags: N-terminal GST; dsDNA, one strand shown. An outline of the steps: as §1
ELF4, sequence (Q99607 whole entry): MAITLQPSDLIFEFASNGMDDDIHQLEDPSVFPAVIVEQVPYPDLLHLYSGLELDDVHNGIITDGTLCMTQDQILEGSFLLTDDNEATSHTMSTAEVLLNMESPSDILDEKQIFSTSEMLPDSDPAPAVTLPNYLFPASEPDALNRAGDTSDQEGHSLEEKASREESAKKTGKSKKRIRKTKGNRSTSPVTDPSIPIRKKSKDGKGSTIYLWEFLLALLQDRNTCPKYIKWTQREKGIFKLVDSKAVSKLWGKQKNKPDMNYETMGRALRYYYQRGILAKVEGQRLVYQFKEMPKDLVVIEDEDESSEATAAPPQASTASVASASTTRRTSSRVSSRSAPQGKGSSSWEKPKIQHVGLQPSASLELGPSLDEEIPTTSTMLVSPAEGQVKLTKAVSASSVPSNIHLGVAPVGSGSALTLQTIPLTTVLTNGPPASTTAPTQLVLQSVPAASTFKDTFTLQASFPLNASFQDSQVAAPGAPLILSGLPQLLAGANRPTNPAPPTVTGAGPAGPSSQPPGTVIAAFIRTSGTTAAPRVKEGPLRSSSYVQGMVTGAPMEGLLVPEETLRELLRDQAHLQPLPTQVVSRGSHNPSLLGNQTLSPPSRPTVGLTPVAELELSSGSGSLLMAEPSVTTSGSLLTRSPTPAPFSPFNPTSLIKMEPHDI
The next experiment addresses T7, ELK4 (Homo sapiens, UniProt P28324-2 1-405).
T7 sequence: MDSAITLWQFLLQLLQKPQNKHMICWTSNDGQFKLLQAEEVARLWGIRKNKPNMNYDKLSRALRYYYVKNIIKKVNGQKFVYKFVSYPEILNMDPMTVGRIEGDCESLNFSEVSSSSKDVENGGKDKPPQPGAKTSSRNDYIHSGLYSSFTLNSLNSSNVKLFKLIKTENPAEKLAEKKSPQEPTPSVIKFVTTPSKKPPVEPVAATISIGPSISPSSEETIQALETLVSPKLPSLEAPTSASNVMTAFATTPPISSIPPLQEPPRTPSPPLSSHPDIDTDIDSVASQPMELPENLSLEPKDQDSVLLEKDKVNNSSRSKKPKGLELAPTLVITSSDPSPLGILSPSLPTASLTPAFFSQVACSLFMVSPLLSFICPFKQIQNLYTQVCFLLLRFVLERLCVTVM
To be noted: protein: recombinant; tags: N-terminal GST; dsDNA, one strand shown. An outline of the steps:
as §1

The target in another experiment is T8, ETV2 (Homo sapiens, UniProt O00321 1-342).
T8 sequence: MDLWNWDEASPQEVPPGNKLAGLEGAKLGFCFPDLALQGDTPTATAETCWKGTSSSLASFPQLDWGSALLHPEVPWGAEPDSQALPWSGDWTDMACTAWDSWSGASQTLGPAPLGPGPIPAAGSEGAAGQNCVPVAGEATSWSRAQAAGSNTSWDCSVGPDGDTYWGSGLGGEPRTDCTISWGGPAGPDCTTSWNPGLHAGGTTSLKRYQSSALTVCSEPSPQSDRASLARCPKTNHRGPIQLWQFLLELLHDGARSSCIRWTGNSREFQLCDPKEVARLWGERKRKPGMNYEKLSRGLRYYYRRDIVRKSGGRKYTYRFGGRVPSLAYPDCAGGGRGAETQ
To be noted: protein: recombinant; tags: N-terminal GST; dsDNA, one strand shown. The gist of the method: as §1

Another experiment has as its target T9, ELF3 (Homo sapiens, UniProt P78545 1-371).
T9 sequence: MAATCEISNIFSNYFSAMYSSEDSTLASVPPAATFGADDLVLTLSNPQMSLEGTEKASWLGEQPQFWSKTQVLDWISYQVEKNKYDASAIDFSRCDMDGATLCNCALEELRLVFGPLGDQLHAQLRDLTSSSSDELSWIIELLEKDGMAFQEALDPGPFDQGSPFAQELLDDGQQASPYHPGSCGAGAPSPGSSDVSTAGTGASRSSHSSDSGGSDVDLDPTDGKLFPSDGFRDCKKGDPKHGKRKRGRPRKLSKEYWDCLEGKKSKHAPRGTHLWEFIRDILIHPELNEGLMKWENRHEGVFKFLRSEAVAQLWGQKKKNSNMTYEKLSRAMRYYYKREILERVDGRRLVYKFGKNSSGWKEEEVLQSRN
To be noted: protein: recombinant; tags: N-terminal GST; dsDNA, one strand shown. The gist of the method: as §1

The next experiment deals with CRX (Homo sapiens, UniProt O43186 1-299). To be noted: protein: recombinant; tags: N-terminal GST; dsDNA, one strand shown. An outline of the steps: as §1
CRX, sequence (O43186 whole entry): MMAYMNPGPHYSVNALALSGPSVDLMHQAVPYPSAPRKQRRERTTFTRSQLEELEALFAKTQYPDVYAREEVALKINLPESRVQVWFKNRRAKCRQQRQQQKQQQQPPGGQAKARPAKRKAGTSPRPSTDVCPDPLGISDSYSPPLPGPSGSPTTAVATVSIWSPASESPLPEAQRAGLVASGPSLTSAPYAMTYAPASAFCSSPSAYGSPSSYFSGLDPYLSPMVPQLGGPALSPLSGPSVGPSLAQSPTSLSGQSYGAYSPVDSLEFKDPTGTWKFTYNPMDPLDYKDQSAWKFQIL
Another experiment concerns the target ETV1 (Homo sapiens, UniProt P50549 1-477). Conditions: protein: recombinant; tags: N-terminal GST; dsDNA, one strand shown. The gist of the method: as §1

ELF1, sequence (P32519 whole entry): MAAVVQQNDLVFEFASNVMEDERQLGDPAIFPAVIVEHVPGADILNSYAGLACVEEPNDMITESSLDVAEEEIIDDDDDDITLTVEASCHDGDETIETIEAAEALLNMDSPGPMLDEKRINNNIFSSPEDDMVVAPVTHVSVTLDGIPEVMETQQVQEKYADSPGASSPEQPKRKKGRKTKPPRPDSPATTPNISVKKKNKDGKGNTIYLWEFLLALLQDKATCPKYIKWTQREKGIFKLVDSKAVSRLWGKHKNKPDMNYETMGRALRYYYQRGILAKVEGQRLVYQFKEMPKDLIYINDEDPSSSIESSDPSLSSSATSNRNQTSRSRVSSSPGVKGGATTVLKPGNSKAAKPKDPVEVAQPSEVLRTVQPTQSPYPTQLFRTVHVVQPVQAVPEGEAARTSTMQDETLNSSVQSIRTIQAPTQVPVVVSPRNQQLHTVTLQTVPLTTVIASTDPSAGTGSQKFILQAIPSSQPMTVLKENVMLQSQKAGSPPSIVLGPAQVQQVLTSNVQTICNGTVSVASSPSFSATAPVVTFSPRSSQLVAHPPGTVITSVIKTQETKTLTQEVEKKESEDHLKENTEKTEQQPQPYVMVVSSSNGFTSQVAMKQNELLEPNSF
HSF1, sequence (Q00613 whole entry): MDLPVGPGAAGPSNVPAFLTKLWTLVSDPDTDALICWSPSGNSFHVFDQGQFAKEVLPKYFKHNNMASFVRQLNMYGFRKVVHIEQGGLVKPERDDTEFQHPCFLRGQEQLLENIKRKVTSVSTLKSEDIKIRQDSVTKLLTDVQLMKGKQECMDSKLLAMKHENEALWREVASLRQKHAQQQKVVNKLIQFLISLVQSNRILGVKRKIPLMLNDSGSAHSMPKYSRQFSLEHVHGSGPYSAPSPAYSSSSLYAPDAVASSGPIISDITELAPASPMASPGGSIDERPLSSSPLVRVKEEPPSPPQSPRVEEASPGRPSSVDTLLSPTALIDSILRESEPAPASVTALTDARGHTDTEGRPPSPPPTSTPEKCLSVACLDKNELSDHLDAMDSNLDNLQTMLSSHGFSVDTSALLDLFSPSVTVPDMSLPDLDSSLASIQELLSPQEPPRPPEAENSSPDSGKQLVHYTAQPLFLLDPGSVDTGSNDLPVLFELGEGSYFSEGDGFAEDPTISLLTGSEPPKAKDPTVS
ETV1, sequence (P50549 whole entry): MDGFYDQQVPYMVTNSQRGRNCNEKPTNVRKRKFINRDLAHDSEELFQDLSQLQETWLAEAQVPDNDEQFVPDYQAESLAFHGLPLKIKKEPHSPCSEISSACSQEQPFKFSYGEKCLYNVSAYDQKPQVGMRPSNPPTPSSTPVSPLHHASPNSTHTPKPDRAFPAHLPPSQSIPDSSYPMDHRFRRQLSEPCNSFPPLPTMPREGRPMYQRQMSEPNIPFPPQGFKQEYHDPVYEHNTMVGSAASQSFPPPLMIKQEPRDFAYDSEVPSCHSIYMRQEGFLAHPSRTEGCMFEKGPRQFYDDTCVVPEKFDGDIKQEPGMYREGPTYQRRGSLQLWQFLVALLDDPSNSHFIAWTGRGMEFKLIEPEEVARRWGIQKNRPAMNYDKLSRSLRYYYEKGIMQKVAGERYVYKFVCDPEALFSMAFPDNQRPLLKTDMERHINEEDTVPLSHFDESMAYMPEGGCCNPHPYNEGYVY
SPIB, sequence (Q01892 whole entry): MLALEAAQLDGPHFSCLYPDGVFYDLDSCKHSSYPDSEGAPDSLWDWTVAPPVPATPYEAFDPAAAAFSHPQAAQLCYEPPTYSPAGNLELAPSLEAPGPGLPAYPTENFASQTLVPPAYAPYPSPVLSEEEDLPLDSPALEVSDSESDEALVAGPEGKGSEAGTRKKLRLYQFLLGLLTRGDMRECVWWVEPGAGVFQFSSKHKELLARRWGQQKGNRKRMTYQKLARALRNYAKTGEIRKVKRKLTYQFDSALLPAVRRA
ETV5, sequence (P41161 whole entry): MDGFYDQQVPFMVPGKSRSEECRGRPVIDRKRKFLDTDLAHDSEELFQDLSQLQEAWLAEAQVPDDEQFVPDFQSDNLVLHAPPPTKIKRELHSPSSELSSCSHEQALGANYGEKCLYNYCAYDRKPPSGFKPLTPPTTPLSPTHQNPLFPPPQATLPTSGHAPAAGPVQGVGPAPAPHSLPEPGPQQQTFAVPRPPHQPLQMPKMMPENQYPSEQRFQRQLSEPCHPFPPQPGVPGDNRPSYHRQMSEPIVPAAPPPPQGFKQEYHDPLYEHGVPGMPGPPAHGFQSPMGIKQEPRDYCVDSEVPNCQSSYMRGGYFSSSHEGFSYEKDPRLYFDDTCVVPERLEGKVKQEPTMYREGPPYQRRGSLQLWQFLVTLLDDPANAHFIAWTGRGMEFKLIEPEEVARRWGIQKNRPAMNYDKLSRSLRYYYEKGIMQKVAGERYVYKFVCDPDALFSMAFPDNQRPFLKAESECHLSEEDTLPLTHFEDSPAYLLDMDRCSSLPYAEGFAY

In the case of AAAGCT, the binding signal was 1.06 fold enrichment (6-mer frequency, TF over GST control) with FLI1; 1.09 fold enrichment (6-mer frequency, TF over GST control) in the experiment with ELK1; 1.08 fold enrichment (6-mer frequency, TF over GST control) with GABPA; 1.08 fold enrichment (6-mer frequency, TF over GST control) with ERG; 1.09 fold enrichment (6-mer frequency, TF over GST control) with ELF1; 1.01 fold enrichment (6-mer frequency, TF over GST control) with SPI1. Also, the binding signal with SPIB is 1.06 fold enrichment (6-mer frequency, TF over GST control); in the experiment with ELK3 it was 1.01 fold enrichment (6-mer frequency, TF over GST control); with FEV, 1.1 fold enrichment (6-mer frequency, TF over GST control); with ETV5 it was 1.08 fold enrichment (6-mer frequency, TF over GST control); in the experiment with HSF1, 1.32 fold enrichment (6-mer frequency, TF over GST control); in the experiment with ELF4, 1.06 fold enrichment (6-mer frequency, TF over GST control). For the same sequence, the binding signal was 1.13 fold enrichment (6-mer frequency, TF over GST control) with ELK4; 1.01 fold enrichment (6-mer frequency, TF over GST control) in the experiment with ETV2; 1.2 fold enrichment (6-mer frequency, TF over GST control) with ELF3; 1.64 fold enrichment (6-mer frequency, TF over GST control) in the experiment with CRX; 1.06 fold enrichment (6-mer frequency, TF over GST control) in the experiment with ETV1.

The record behind these values is publication PMC7862700, “An all-to-all approach to the identification of sequence-specific readers for epigenetic DNA modifications on cytosine”.
